Our source for the growth values is PubChem BioAssay (NCI).

About 83,000 compounds went through this panel and 20% of them were active in at least one assay; those are over-represented in the sample as a whole.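 Method: cells in 96-well plates; compound added at one concentration; 48 h incubation; percent growth measured; values under 10 scored active.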 Values without a mark were called inactive. Calls of active or inactive are those of the source.

One test deals with HL-60(TB) leukemia. The test can be described thus: NCI-60 one-dose screen, 48 h (100 = growth as untreated, 0 = no growth, -100 = all killed). The following applies: 10 µM unless noted.
For the molecule `CNC(=O)Oc1ccc(C(C)(C)C)cc1OC(=O)NC`, the growth is 85.8%.

For the molecule `CC1(C)C(C(=O)c2cn(CCCCF)c3ccccc23)C1(C)C`, the growth was 76%.

On to `CC(=O)O[C@H](C[C@H](C(C)C)N(C)C(=O)[C@@H](NC(=O)[C@H]1CCCCN1C)C(C)C)c1nc(C(=O)NC2CCC(C(=O)O)CC2)cs1` (stereo partly drawn), for which the growth was -22.2% (active).

In the case of `CCCC[C@H](NC(=O)[C@H]1CCCN1C)C(=O)N(C)[C@H](C[C@@H](OC(C)=O)c1nc(C(=O)N[C@@H](Cc2ccccc2)C[C@H](C)C(=O)OCC)cs1)C(C)C`, the growth is -28.7% (active).

Regarding `CCOC(=O)[C@@H](C)C[C@H](Cc1ccccc1)NC(=O)c1csc([C@@H](C[C@H](C(C)C)N(C)C(=O)CNC(=O)[C@H]2CCCCN2C)OC(C)=O)n1`, the growth is -32.3% (active).

With `COc1ccc([As]=[As]c2ccc(OC)c(NCS(=O)(=O)O)c2)cc1NCS(=O)(=O)O` (stereo not drawn), the growth is -7.43% (active).

For the molecule `CC1=C(CCCOC(=O)[C@H](N)CC(C)C)C2=C(C)C3(CC3)[C@@](C)(O)C(=O)C2=C1`, the growth is 52.3%.

`O=[N+]([O-])c1cc(I)cc([N+](=O)[O-])c1`: the growth is 125%.

`CC(=O)OC[C@]1(C)C=C2C(=O)[C@](C)(O)C3(CC3)C(C)=C2[C@H]1OC(=O)N(C)CCN(C)C(=O)OC(C)(C)C`: the growth was -37% (active).

On to `CC[C@H](C)[C@H](NC(=O)[C@H]1CCCCN1C)C(=O)N(C)[C@H](CCc1nc(C(=O)N[C@@H](Cc2ccccc2)C[C@H](C)C(=O)OC)cs1)C(C)C`, for which the growth is -21.2% (active).

Take `COc1ccc(Nc2ccc([N+](=O)[O-])cc2[N+](=O)[O-])cc1CN(CCCl)CCCl`: the growth was -17.7% (active).

On to `COC(=O)CCc1c[nH]c2ccc(N(CCCl)CCCl)cc12`, for which the growth is 17.5%.

`Nc1c(F)cc(-c2nc3cc(F)ccc3[se]2)cc1F`: the growth is 83.5%.

As for `COC(=O)[C@@]1(C)CC[C@]2(C)CC[C@]3(C)C4=CC=C5C(=CC(=O)C(O)=C5C)[C@]4(C)CC[C@@]3(C)[C@@H]2C1`, the growth was -53.1% (active).

As to `COC(=O)[C@@H](C)C[C@H](Cc1ccccc1)NC(=O)c1nc([C@@H](C[C@H](C(C)C)N(C)C(=O)[C@@H](NC(=O)[C@H]2CCCCN2C)C(C)C)OC(C)=O)sc1C`, the growth was -43.5% (active).

With `CC(=O)O[C@H](C[C@H](C(C)C)N(C)C(=O)[C@@H](NC(=O)[C@H]1CCCN1C)C(C)C)c1nc(C(=O)N[C@@H](Cc2ccccc2)C[C@H](C)C(=O)O)c(C)s1`, the growth is -19.2% (active).

For the molecule `CCOC(=O)[C@@H](C)C[C@H](Cc1ccccc1)NC(=O)c1csc([C@@H](C[C@H](C(C)C)N(C)C(=O)[C@H](CCC(C)C)NC(=O)[C@H]2CCCCN2C)OC(C)=O)n1`, the growth is -32.3% (active).

With `COC(=O)C12CC(NC(=O)c3csc([C@@H](C[C@H](C(C)C)N(C)C(=O)[C@@H](NC(=O)[C@H]4CCCCN4C)C(C)C)OC(C)=O)n3)(C1)C2`, the growth is -38.9% (active).

For `Clc1ccc2nnnn2n1`, the growth is -25.8% (active).

Turning to `CC[C@H](C)[C@H](NC(=O)[C@H]1CCCCN1C)C(=O)N(C)[C@H](C[C@@H](O)c1nc(C(=O)N[C@@H](Cc2ccccc2)C[C@H](C)C(=O)O)cs1)C(C)C`, the growth was 8.99% (active).

With `N#C[S-].[Au+].c1ccc(CN2[CH-]N(Cc3ccccc3)C(c3ccccc3)=C2c2ccccc2)cc1`, the growth was -44.1% (active).

On to `CCCCCCCCCCCCNC(c1ccccc1)C(O)c1ccccc1` (stereo not drawn), for which the growth is 66.8%.

Another test concerns CCRF-CEM leukemia. Described as above. The note with it: 10 µM unless noted.
With `COC(=O)[C@@H](C)C[C@H](Cc1ccccc1)NC(=O)c1nc([C@@H](C[C@H](C(C)C)N(C)C(=O)[C@@H](NC(=O)[C@H]2CCCN2C)C(C)C)OC(C)=O)sc1C`, the growth was 10.3%.

As for `CCCCCSC1C2C(=O)C(Br)=CC13CCNc1c(O)c4c5c(c13)=[N+]2CCC=5C=N4` (stereo not drawn), the growth was -13.5% (active).

Take `CC1=C(CCCOC(=O)CN)C2=C(C)C3(CC3)[C@@](C)(O)C(=O)C2=C1`: the growth was 81.1%.

As for `COC(=O)CC[C@H](Cc1ccccc1)NC(=O)c1csc([C@@H](C[C@H](C(C)C)N(C)C(=O)[C@@H](NC(=O)[C@H]2CCCCN2C)C(C)C)OC(C)=O)n1`, the growth was 19.8%.

`COC(=O)CC12CC(NC(=O)c3csc([C@@H](C[C@H](C(C)C)N(C)C(=O)[C@@H](NC(=O)[C@H]4CCCCN4C)C(C)C)OC(C)=O)n3)(C1)C2`: the growth was 13.6%.

As for `O=C1CNC(c2ccccc2)c2cc(Cl)ccc2N1` (stereo not drawn), the growth is 94.2%.

`CC1(C)N=C(N)N=C(N)N1c1cccc(CCCCc2ccc(Cl)c(S(=O)(=O)F)c2)c1`: the growth is 28.1%.

Consider `CC(=O)O[C@H](C[C@H](C(C)C)N(C)C(=O)[C@@H](NC(=O)[C@H]1CCCCN1C)C(C)C)c1nc(C(=O)N[C@@H](Cc2ccccc2)C[C@H](C)C(=O)O)c(C(C)C)s1`, for which the growth was 3.84% (active).

On to `COC(=O)[C@@H](C)C[C@H](Cc1ccccc1)NC(=O)c1csc(CC[C@H](C(C)C)N(C)C(=O)[C@@H](NC(=O)[C@H]2CCCCN2C)C(C)C)n1`, for which the growth was 13.8%.

As for `CCOP(=O)(NC[C@H]1O[C@](O)(CO)[C@@H](O)[C@@H]1O)OCC`, the growth was 101%.

On to `COc1cc([C@@H]2c3cc4c(cc3[C@H](OC(C)=O)[C@H]3COC(=O)[C@H]23)OCO4)cc(OC)c1OC`, for which the growth was 14.4%.

For `COC(=O)[C@@H](C)C[C@H](Cc1cn(C)c2ccccc12)NC(=O)c1csc([C@@H](C[C@H](C(C)C)N(C)C(=O)[C@@H](NC(=O)[C@H]2CCCCN2C)C(C)C)OC(C)=O)n1`, the growth is 10.8%.

On to `CCOC(=O)[C@@H](C)C[C@H](Cc1ccccc1)NC(=O)c1csc([C@@H](C[C@H](C(C)C)N(C)C(=O)[C@@H](NC(=O)[C@H]2CCCCN2C)C(C)(C)C)OC(C)=O)n1`, for which the growth was 1.8% (active).

For `CC1=C(CCCNS(C)(=O)=O)C2=C(C)C3(CC3)[C@@](C)(O)C(=O)C2=C1`, the growth was 90.9%.

On to `COC(=O)[C@@H](C)C[C@H](Cc1ccccc1)NC(=O)c1cccc([C@@H](C[C@H](C(C)C)N(C)C(=O)[C@@H](NC(=O)[C@H]2CCCCN2C)C(C)C)OC(C)=O)n1`, for which the growth was 7.41% (active).

With `CNC(=O)Oc1ccc(C(C)(C)C)cc1OC(=O)NC`, the growth is 96.6%.

As for `CC1(C)C(C(=O)c2cn(CCCCF)c3ccccc23)C1(C)C`, the growth was 87.1%.

As to `CC(=O)O[C@H](C[C@H](C(C)C)N(C)C(=O)[C@@H](NC(=O)[C@H]1CCCCN1C)C(C)C)c1nc(C(=O)NC2CCC(C(=O)O)CC2)cs1` (stereo partly drawn), the growth is 12.8%.

As for `CCCC[C@H](NC(=O)[C@H]1CCCN1C)C(=O)N(C)[C@H](C[C@@H](OC(C)=O)c1nc(C(=O)N[C@@H](Cc2ccccc2)C[C@H](C)C(=O)OCC)cs1)C(C)C`, the growth is 11.1%.

In the case of `CCOC(=O)[C@@H](C)C[C@H](Cc1ccccc1)NC(=O)c1csc([C@@H](C[C@H](C(C)C)N(C)C(=O)CNC(=O)[C@H]2CCCCN2C)OC(C)=O)n1`, the growth is 5.17% (active).

With `COc1ccc([As]=[As]c2ccc(OC)c(NCS(=O)(=O)O)c2)cc1NCS(=O)(=O)O` (stereo not drawn), the growth was -13.9% (active).

For `CC1=C(CCCOC(=O)[C@H](N)CC(C)C)C2=C(C)C3(CC3)[C@@](C)(O)C(=O)C2=C1`, the growth was 80%.

On to `O=[N+]([O-])c1cc(I)cc([N+](=O)[O-])c1`, for which the growth was 100%.

As for `CC(=O)OC[C@]1(C)C=C2C(=O)[C@](C)(O)C3(CC3)C(C)=C2[C@H]1OC(=O)N(C)CCN(C)C(=O)OC(C)(C)C`, the growth is 19.9%.

With `CC[C@H](C)[C@H](NC(=O)[C@H]1CCCCN1C)C(=O)N(C)[C@H](CCc1nc(C(=O)N[C@@H](Cc2ccccc2)C[C@H](C)C(=O)OC)cs1)C(C)C`, the growth was 12.8%.

As to `COc1ccc(Nc2ccc([N+](=O)[O-])cc2[N+](=O)[O-])cc1CN(CCCl)CCCl`, the growth is 2.14% (active).

On to `Nc1c(F)cc(-c2nc3cc(F)ccc3[se]2)cc1F`, for which the growth was 88.7%.

In the case of `COC(=O)[C@@]1(C)CC[C@]2(C)CC[C@]3(C)C4=CC=C5C(=CC(=O)C(O)=C5C)[C@]4(C)CC[C@@]3(C)[C@@H]2C1`, the growth was -41.2% (active).

With `COC(=O)[C@@H](C)C[C@H](Cc1ccccc1)NC(=O)c1nc([C@@H](C[C@H](C(C)C)N(C)C(=O)[C@@H](NC(=O)[C@H]2CCCCN2C)C(C)C)OC(C)=O)sc1C`, the growth was 7.82% (active).

For the molecule `CC(=O)O[C@H](C[C@H](C(C)C)N(C)C(=O)[C@@H](NC(=O)[C@H]1CCCN1C)C(C)C)c1nc(C(=O)N[C@@H](Cc2ccccc2)C[C@H](C)C(=O)O)c(C)s1`, the growth is 8.48% (active).

For the molecule `CCOC(=O)[C@@H](C)C[C@H](Cc1ccccc1)NC(=O)c1csc([C@@H](C[C@H](C(C)C)N(C)C(=O)[C@H](CCC(C)C)NC(=O)[C@H]2CCCCN2C)OC(C)=O)n1`, the growth was 9.03% (active).

With `COC(=O)C12CC(NC(=O)c3csc([C@@H](C[C@H](C(C)C)N(C)C(=O)[C@@H](NC(=O)[C@H]4CCCCN4C)C(C)C)OC(C)=O)n3)(C1)C2`, the growth was 8.23% (active).

Turning to `Clc1ccc2nnnn2n1`, the growth was 19.6%.

In the case of `CC[C@H](C)[C@H](NC(=O)[C@H]1CCCCN1C)C(=O)N(C)[C@H](C[C@@H](O)c1nc(C(=O)N[C@@H](Cc2ccccc2)C[C@H](C)C(=O)O)cs1)C(C)C`, the growth was 43.5%.

On to `N#C[S-].[Au+].c1ccc(CN2[CH-]N(Cc3ccccc3)C(c3ccccc3)=C2c2ccccc2)cc1`, for which the growth was 1.1% (active).

As for `CCCCCCCCCCCCNC(c1ccccc1)C(O)c1ccccc1` (stereo not drawn), the growth is 63.1%.
